# Measured values from PubChem BioAssay.
# Calls of active or inactive are those of the source.
# How the values were obtained:
# [1] = test system: Plasmodium falciparum Sir2 (PF13_0152, Sir2A); experiment: pfSir2 binders on small-molecule microarrays, primary screen, biochemical, small-molecule microarray, 635 nm fluorescence (AID 1098); settings: small-molecule microarray binding, fluorescence 635 nm; higher = more signal;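 further: score merges spot fluorescence intensity with its signal-to-noise ratio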
# [2] = small-molecule microarray binders of probe aDKK1, primary screen, biochemical, biotinylated probe, 635/667 nm fluorescence (AID 1099); settings: higher = more signal;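 further: score merges 667nm spot fluorescence with signal to noise across triplicate slides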
# [3] = small-molecule microarray binders of probe aCHRDL2, primary screen, biochemical, biotinylated probe, 635/667 nm fluorescence (AID 1100); settings: higher = more signal
# [4] = splicing luciferase reporter signal modulators, primary screen, spliceosome inhibition project, cell-based, HEK293, splice +/- reporter (AID 1101); settings: luminescence, 24 h, higher = more signal, called active from +8 up or from −8 down;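 further: HEK293 cells carrying a splicing-competent luciferase reporter gene; test concentration not given here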
# [5] = target: Fibroblast growth factor 10 (Homo sapiens) (UniProt O15520); experiment: FGF10 binders on small-molecule microarrays, primary screen, biochemical, small-molecule microarray, 635 nm fluorescence (AID 1102); settings: FGF10 binding, fluorescence 635 nm, higher = more signal
# Sequence of Fibroblast growth factor 10 (Homo sapiens) (O15520 whole entry, looked up): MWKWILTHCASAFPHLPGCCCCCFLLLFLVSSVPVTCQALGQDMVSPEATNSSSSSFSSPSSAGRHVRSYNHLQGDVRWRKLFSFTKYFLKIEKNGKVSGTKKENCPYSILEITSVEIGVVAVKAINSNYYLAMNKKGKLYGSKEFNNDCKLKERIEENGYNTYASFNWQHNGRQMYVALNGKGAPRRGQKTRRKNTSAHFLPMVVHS
# [6] = test system: glycogen synthase kinase-3 (GSK3A per assay name; protocol says GSK3B); experiment: GSK3 binders on small-molecule microarrays, primary screen, biochemical, small-molecule microarray, 635 nm fluorescence, GSK3A (AID 1103); settings: small-molecule microarray binding, fluorescence 635 nm; higher = more signal; further: the record names both GSK3A and GSK3B
# [7] = target: Epidermal growth factor receptor (Homo sapiens) (UniProt P00533); experiment: EGFR binders on small-molecule microarrays, primary screen, biochemical, small-molecule microarray, 635 nm fluorescence (AID 1104); settings: EGFR binding, higher = more signal;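 further: score merges 667 nm emission intensity with spot signal to noise over triplicate slides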
# Sequence of Epidermal growth factor receptor (Homo sapiens) (P00533 whole entry, looked up): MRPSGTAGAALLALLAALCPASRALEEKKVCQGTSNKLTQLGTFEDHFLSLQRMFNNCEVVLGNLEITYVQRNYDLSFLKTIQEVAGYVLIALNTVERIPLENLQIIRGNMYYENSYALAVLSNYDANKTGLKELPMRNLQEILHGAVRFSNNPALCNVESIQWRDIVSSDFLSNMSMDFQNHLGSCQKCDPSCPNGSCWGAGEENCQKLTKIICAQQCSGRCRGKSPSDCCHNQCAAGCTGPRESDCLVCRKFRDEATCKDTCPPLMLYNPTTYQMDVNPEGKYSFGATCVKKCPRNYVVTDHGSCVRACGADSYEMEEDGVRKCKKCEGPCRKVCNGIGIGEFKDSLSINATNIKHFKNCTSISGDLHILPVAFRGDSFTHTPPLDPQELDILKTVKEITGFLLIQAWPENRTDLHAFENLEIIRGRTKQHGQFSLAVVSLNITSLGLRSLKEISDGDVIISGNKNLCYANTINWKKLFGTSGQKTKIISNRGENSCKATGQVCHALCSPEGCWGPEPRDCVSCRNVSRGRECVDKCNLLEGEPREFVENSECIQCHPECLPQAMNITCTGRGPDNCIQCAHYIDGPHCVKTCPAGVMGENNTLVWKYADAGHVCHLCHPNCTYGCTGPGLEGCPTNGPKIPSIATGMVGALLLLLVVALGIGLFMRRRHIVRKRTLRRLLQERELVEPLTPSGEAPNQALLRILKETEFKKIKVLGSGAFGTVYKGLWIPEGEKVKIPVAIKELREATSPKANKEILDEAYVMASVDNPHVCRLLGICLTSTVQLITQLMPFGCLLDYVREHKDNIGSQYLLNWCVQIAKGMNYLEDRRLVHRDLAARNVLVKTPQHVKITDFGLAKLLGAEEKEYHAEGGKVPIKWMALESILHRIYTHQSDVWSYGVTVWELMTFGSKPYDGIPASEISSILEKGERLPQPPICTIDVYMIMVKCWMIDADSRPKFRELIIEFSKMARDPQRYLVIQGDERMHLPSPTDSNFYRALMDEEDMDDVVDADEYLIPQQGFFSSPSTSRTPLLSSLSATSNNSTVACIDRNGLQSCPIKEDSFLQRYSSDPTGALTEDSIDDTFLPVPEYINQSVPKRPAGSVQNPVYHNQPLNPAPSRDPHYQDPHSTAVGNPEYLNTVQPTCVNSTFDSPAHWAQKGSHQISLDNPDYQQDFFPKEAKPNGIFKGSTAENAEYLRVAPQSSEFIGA
# [8] = target: Follistatin-related protein 3 (Homo sapiens) (UniProt O95633); experiment: FSTL3 binders on small-molecule microarrays, primary screen, biochemical, small-molecule microarray, 635 nm fluorescence (AID 1105); settings: FSTL3 binding, higher = more signal;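 further: score merges emission near 667 nm and signal to noise per printed spot across three slides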
# Sequence of Follistatin-related protein 3 (Homo sapiens) (O95633 whole entry, looked up): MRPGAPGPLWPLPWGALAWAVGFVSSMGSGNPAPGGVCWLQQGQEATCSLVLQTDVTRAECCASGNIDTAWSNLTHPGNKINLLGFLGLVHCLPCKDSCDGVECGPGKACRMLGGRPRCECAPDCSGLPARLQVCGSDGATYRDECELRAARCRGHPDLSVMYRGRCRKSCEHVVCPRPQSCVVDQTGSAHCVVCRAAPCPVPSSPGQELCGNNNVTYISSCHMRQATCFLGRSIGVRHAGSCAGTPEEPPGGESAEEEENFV
# [9] = target: Dickkopf-related protein 1 (Homo sapiens) (UniProt O94907); experiment: DKK1 binders on small-molecule microarrays, primary screen, biochemical, small-molecule microarray, 635 nm fluorescence scan (AID 1106); settings: DKK1 binding, higher = more signal;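 further: score merges emission near 667 nm with signal to noise over three replicate slides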
# Sequence of Dickkopf-related protein 1 (Homo sapiens) (O94907 whole entry, looked up): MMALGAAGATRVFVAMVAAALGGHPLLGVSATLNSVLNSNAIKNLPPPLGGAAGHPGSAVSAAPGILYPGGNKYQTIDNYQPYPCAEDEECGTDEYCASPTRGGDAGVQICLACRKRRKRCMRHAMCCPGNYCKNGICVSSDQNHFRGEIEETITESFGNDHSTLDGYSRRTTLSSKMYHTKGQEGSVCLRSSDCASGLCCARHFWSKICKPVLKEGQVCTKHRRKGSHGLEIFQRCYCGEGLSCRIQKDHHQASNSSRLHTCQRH
# [10] = test system: Inhibin beta A chain (activin A); experiment: INHBA (activin A) binders on microarrays, primary screen, biochemical, small-molecule microarray, 635 nm fluorescence scan (AID 1107); settings: small-molecule microarray binding, higher = more signal;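 further: mouse activin A protein probed at 4.33 µg/mL on printed slides; score merges bound-protein fluorescence near 667 nm with spot signal-to-noise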
# [11] = test system: Human papillomavirus type 1a protein E7 (residues 44-93); experiment: HPV1a E7 fragment binders on microarrays, primary screen, biochemical, small-molecule microarray, residues 44-93, 635 nm fluorescence (AID 1108); settings: small-molecule microarray binding, fluorescence 635 nm; higher = more signal;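 further: E7 fragment applied at 1 µg/mL in TBST for 1 h at 4 C; score combines spot fluorescence with its signal to noise ratio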
# [12] = modulators of HCV replicon luciferase signal, primary screen, HCV replication inhibitor project, Huh7 cells, luciferase reporter (AID 1109); settings: 48 h, higher = more signal;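 further: huh7 hepatoma cells harbouring a luciferase neomycin HCV replicon reporter; luciferase luminescence as measure of HCV replicon replication; test concentration not given here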
# [13] = target: Left-right determination factor 2 (Homo sapiens) (UniProt O00292); experiment: LEFTY2 binders on small-molecule microarrays, primary screen, biochemical, small-molecule microarray, 635 nm fluorescence scan (AID 1110); settings: LEFTY2 binding, higher = more signal
# Sequence of Left-right determination factor 2 (Homo sapiens) (O00292 whole entry, looked up): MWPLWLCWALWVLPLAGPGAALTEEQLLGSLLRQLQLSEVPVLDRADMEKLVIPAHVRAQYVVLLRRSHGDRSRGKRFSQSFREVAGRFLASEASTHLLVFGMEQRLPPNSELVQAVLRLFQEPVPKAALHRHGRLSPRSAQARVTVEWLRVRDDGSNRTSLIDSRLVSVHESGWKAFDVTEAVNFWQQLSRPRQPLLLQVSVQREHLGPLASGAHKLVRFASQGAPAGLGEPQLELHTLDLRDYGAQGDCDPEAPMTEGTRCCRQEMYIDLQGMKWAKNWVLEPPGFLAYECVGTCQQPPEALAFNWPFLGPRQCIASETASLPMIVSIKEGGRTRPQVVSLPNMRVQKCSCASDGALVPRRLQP
# [14] = target: Calmodulin-1 (Homo sapiens) (UniProt P0DP23); experiment: CALM1 binders on microarrays, EGTA buffer, profiling panel, biochemical, small-molecule microarray, Cy5-labelled CALM1 (AID 1111); settings: Cy5-CALM1 binding fluorescence, higher = more signal;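 further: labelled calmodulin applied in Tris saline Tween buffer holding calcium plus EGTA and DTT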
# [15] = target: Calmodulin-1 (Homo sapiens) (UniProt P0DP23); experiment: calcium-bound CALM1 binders on microarrays, profiling panel, artefact control for SMM control-protein annotation, biochemical, small-molecule microarray, Cy5-labelled CALM1, plus calcium (AID 1112); settings: Cy5-CALM1 binding fluorescence, higher = more signal;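 further: score merges spot fluorescence with signal to noise from triplicate slides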
# [16] = small-molecule microarray binders of probe aWnt5a, primary screen, biochemical, biotinylated probe, 635/667 nm fluorescence (AID 1113); settings: higher = more signal;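 further: score merges 667 nm fluorescence intensity with signal-to-noise per printed feature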
# [17] = small-molecule microarray binders of probe aShh, primary screen, biochemical, biotinylated probe, 635/667 nm fluorescence (AID 1114); settings: higher = more signal;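 further: probe is biotin-labelled aShh protein from a stem cell growth factor screen; measures binding of labelled protein to compounds printed on the slide; score merges feature fluorescence at 667 nm with signal-to-noise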
# [18] = small-molecule microarray binders of probe aNog, primary screen, biochemical, biotinylated probe, 635/667 nm fluorescence (AID 1115); settings: higher = more signal;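 further: probe is biotinylated aNog protein used at 0.15 µg/mL for 1 h at 4 C; z-score combines 667 nm fluorescence of each spot with its signal to noise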
# [19] = target: Torsin-1A-interacting protein 1 (Homo sapiens) (UniProt Q5JTV8); experiment: LAP1 binders from COS7 cell lysate, primary screen, small-molecule microarray, 635/667 nm fluorescence (AID 1116); settings: COS7-hLAP1 lysate binding, 635 nm fluorescence, higher = more signal
# Sequence of Torsin-1A-interacting protein 1 (Homo sapiens) (Q5JTV8 whole entry, looked up): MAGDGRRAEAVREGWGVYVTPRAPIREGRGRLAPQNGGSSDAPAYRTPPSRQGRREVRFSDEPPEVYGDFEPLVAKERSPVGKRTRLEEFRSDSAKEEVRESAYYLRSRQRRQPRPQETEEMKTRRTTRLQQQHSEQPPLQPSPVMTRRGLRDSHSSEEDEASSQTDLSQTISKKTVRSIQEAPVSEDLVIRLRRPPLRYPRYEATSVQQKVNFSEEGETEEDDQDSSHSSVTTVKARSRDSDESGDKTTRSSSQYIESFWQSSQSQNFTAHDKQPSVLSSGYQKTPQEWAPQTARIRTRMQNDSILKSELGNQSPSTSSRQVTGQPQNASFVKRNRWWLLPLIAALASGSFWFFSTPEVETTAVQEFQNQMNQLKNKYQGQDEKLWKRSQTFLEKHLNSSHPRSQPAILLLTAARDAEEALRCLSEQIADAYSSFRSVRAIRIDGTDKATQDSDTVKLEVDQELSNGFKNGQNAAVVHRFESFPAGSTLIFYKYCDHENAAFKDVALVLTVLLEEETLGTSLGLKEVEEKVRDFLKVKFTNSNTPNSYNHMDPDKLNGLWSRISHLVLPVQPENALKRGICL
# [20] = target: Alpha-bungarotoxin (Bungarus multicinctus) (UniProt P60615); experiment: alpha-bungarotoxin binders on microarray, profiling panel, artefact control for SMM control protein annotation, biochemical, small-molecule microarray, Alexa647 label, 635/667 nm fluorescence (AID 1117); settings: alpha-BTX-A647 binding fluorescence, higher = more signal
# Sequence of Alpha-bungarotoxin (Bungarus multicinctus) (P60615 whole entry, looked up): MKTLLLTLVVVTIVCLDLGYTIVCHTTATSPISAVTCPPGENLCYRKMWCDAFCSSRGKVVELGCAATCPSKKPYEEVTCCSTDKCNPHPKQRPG
Compound,composite z-score [1],composite z-score [2],composite z-score [3],z-score [4],composite z-score [5],composite z-score [6],composite z-score [7],composite z-score [8],composite z-score [9],composite z-score [10],composite z-score [11],z-score [12],composite z-score [13],composite z-score [14],composite z-score [15],composite z-score [16],composite z-score [17],composite z-score [18],composite z-score [19],composite z-score [20]
COc1ccc([Si](C)(C)[C@H]2[C@H](CCn3cc([C@H](O)c4ccccc4)nn3)O[C@@]3(C(=O)N(C)c4c(Br)cc(C)cc43)[C@@H]2C)cc1,-0.34,-0.189,0.387,-0.923 (inactive),0.574,0.0322,-0.597,-0.499,0.335,0.227,-0.0087,-4.19,0.285,0.0287,-0.0094,-0.124,0.0796,-0.411,0.088,0.14
CC(C)C[C@H]1NC(=O)[C@@]23C(=O)N[C@@H](Cc4ccccc4)C2[C@H](C)[C@@]2(C)O[C@H]2C3/C=C/C/C=C\CNC(=O)[C@@H]2CCCN2C1=O (stereo not given in full),0.903,-0.244,-0.575,0.091 (inactive),0.815,0.47,0.139,0.572,0.668,0.918,0.612,-0.0034,0.459,-0.0621,-0.576,-0.0704,0.111,0.283,0.268,0.288
COc1ccc(CCNC(=O)[C@@H]2c3ccccc3C(=O)N(CC34CC5CC(CC(C5)C3)C4)[C@H]2c2ccc(CO)cc2)cc1,0.959,-0.0038,0.309,-1.02 (inactive),1.06,0.406,0.277,0.644,0.323,0.64,1.29,-2.34,0.453,1.67,0.576,-0.0286,0.0381,-0.338,0.321,0.664
CC(C)[C@@H](C(=O)O)n1cc(-c2ccccc2)nn1,0.377,0.824,0.69,0.317 (inactive),0.737,1.27,0.262,0.256,0.0435,0.48,0.972,0.281,0.396,0.913,0.957,0.0145,0.227,-0.0238,0.941,1.03
COCCOC(=O)N1C(=O)[C@@]2(c3cc(C#CCC(C(=O)OC)C(=O)OC)ccc31)[C@H](C(=O)N1CCc3cc(OC)c(OC)cc3C1)[C@H]1C(=O)O[C@H](c3ccccc3)[C@H](c3ccccc3)N1[C@@H]2c1ccc(O)cc1,0.86,0.148,0.0085,1.5 (inactive),1.24,0.636,0.868,1.47,1.62,0.418,1.4,-0.649,1.17,0.442,-0.406,0.0718,0.0326,-0.537,0.965,0.906
O=C(NCC(F)(F)F)[C@@H]1c2ccccc2C(=O)N(CC23CC4CC(CC(C4)C2)C3)[C@H]1c1ccc(CO)cc1,0.586,-0.0677,-0.217,-1.32 (inactive),0.75,0.804,0.169,0.858,0.26,0.47,1.02,-1.83,0.355,0.579,-0.715,-0.0398,0.136,-0.222,0.613,-0.523
COCCOC(=O)N1C(=O)[C@@]2(c3ccccc31)[C@H](C(N)=O)[C@H]1C(=O)O[C@H](c3ccccc3)[C@H](c3ccccc3)N1[C@@H]2c1ccc(OCCO)cc1,0.537,-0.122,0.093,0.172 (inactive),1.08,1.3,0.0401,1.1,0.253,0.319,1.45,-1.09,0.234,0.68,-0.183,-0.063,0.0723,-0.0161,0.905,1.37
C=CC(CO)NC(=O)OCC1c2ccccc2-c2ccccc21 (stereo not given),0.193,-0.291,-0.475,0.406 (inactive),0.324,0.365,0.674,0.608,0.554,0.26,0.0077,-0.479,0.407,-0.0914,-0.885,0.048,-0.426,-0.208,-0.141,0.252
CC1CC/C=C\[C@H]2OC34C=CCN(c5ccc(Cl)cc5)C(=O)[C@H]3N(CCCO)C(=O)[C@]4(C)C2C(=O)O1 (stereo not given in full),0.312,-0.0782,0.717,0.453 (inactive),-1.32,-1.28,-1.1,-0.949,-1.42,0.596,-0.678,-1.07,-1.33,-0.484,0.456,-0.124,-0.0553,-0.0211,-1.06,-0.859
C=CCC(OC(C)=O)[C@@H]1[C@@H](N(Cc2ccc(-c3ccccc3)cc2)C(=O)c2ccc(-c3ccccc3)cc2)c2cc(OCCCO)ccc2N1C(=O)c1ccc2ccccc2n1 (stereo not given in full),0.212,0.103,0.168,-1.27 (inactive),0.46,0.213,-0.486,0.204,-0.328,1.38,0.0942,-0.0356,0.108,0.19,0.531,-0.184,-0.214,-0.335,0.276,-0.282
C=CCNC(=O)[C@H]1[C@@H]2C(=O)O[C@@H](c3ccccc3)[C@@H](c3ccccc3)N2[C@@H](c2ccccc2OCCO)[C@]12C(=O)N(C(=O)OCCOC)c1ccccc12,1.58,0.125,0.0274,-1.24 (inactive),1.08,1.28,0.341,0.616,0.239,-0.101,1.11,-3.16,0.142,0.336,0.287,-0.124,0.0684,0.86,1.13,1.53
